Reference: PubChem BioAssay (NCI)
The panel holds about 79,000 compounds, 15% with a hit somewhere; the sample as a whole holds those more often. Calls of active or inactive are those of the source. No stated cut-off is given here; in the data, active means growth inhibition above about 70%; inactive means the rest.

Key:
[1] = NCI Yeast Anticancer Drug Screen. Data for the rad52 strain (AID 147);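 further: 0% = growth of vehicle-treated control cultures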; conditions: S. cerevisiae rad52 mutant growth inhibition, active compounds read high
Outline: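 Genetically altered yeast (DNA damage repair defect) treated with compound; inhibition calculated relative to vehicle.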

[2] = NCI Yeast Anticancer Drug Screen. Data for the wt1 strain (AID 149);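 further: 0% = growth of vehicle-treated wt1 cultures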; conditions: S. cerevisiae wt1 strain (SPY 50644) growth inhibition, active compounds read high
Outline: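 Each compound is tested on wt1 yeast and the loss of growth versus vehicle gives the inhibition value.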

[3] = NCI Yeast Anticancer Drug Screen. Data for the rad50EPP+ strain (AID 151);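 further: 0% = growth of vehicle-treated control cultures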; conditions: S. cerevisiae rad50 mutant strain, active compounds read high
Outline: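 Strain rad50EPP+; compound exposure; % growth inhibition vs vehicle.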

[4] = NCI Yeast Anticancer Drug Screen. Data for the mgt1 strain (AID 153); conditions: S. cerevisiae mgt1 mutant growth inhibition, active compounds read high
Outline: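 Read-out: yeast growth inhibition vs vehicle control. Strain mgt1, drawn from a panel altered in DNA damage repair or cell cycle control.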

[5] = NCI Yeast Anticancer Drug Screen. Data for the rad50 strain (AID 155);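 further: 0% = growth of vehicle-only cultures of the same strain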; conditions: S. cerevisiae rad50 strain growth inhibition, active compounds read high
Outline: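 Vehicle-treated cultures provide the reference for the growth inhibition reported for compound-exposed, repair-deficient yeast.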

[6] = NCI Yeast Anticancer Drug Screen. Data for the mec2-1 strain (AID 157); conditions: S. cerevisiae mec2-1 strain, active compounds read high
Outline: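 Cells of the genetically defined mec2-1 yeast strain are incubated with test compound. Inhibition of growth is calculated against vehicle-treated controls.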

[7] = NCI Yeast Anticancer Drug Screen. Data for the rad14 strain (AID 159);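 further: 0% = growth of vehicle-treated control cultures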; conditions: S. cerevisiae rad14 strain growth inhibition, active compounds read high
Outline: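 Inhibition of growth is reported for a repair-deficient yeast mutant following compound treatment, calculated relative to cultures that received vehicle.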

[8] = NCI Yeast Anticancer Drug Screen. Data for the sgs1 mgt1 strain (AID 161);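 further: 0% = growth of cultures given vehicle only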; conditions: S. cerevisiae sgs1 mgt1 strain, active compounds read high
Outline: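 Test agents were incubated with a DNA-repair-mutant yeast strain. Growth was then read and compared against vehicle-treated controls.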

[9] = NCI Yeast Anticancer Drug Screen. Data for the CLN2oe strain (AID 163);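 further: 0% = growth of vehicle-only control cultures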; conditions: S. cerevisiae CLN2oe strain, active compounds read high
Outline: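 Strain altered in cell-cycle control, incubated with compound; growth compared to solvent-treated controls.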

[10] = NCI Yeast Anticancer Drug Screen. Data for the cln2 rad14 strain (AID 165);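 further: 0% = growth equal to vehicle treated cultures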; conditions: S. cerevisiae cln2 rad14 strain, active compounds read high
Outline: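 The screen exposed genetically defined yeast (cln2 rad14) to test compounds and scored growth inhibition relative to vehicle-treated controls.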

[11] = NCI Yeast Anticancer Drug Screen. Data for the bub3 strain (AID 167); conditions: S. cerevisiae bub3 mutant strain, active compounds read high
Outline: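 Mutant yeast screening strain plus compound; vehicle-treated cultures serve as the 0% inhibition reference.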

[12] = NCI Yeast Anticancer Drug Screen. Data for the wt2 strain (AID 169); conditions: S. cerevisiae wt2 strain growth inhibition, active compounds read high
Outline: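 Steps: yeast strain treated with compound; growth recorded; inhibition calculated relative to cultures given vehicle alone.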

[13] = NCI Yeast Anticancer Drug Screen. Data for the mlh1 strain (AID 171);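 further: 0% = growth of vehicle-treated control cultures of the same strain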; conditions: S. cerevisiae mlh1 strain growth inhibition, active compounds read high
Outline: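 Yeast screen: mutant strain plus compound, growth scored against vehicle control wells.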

[14] = NCI Yeast Anticancer Drug Screen. Data for the sgs1 strain (AID 173);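 further: 0% = growth of vehicle-only control cultures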; conditions: S. cerevisiae sgs1 mutant, active compounds read high
Outline: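 Inhibition of yeast growth served as the measure. The mutant strain was treated with each compound, and growth was normalised to cultures receiving vehicle alone.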

[15] = NCI Yeast Anticancer Drug Screen. Data for the mlh1 rad18 strain (AID 175); conditions: S. cerevisiae mlh1 rad18 strain growth inhibition, active compounds read high
Outline: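 Compound-treated yeast growth, normalised to vehicle controls. Strain bears defined DNA repair mutations.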

[16] = at 5.0 µM (retest, dose inferred, filed as 0.5)
[17] = at 50.0 µM (retest, dose inferred, filed as 5.0)

Measured: growth inhibition

CCCCCOC(=S)SC(=O)OCC
inactive: [1]; at 1.2 µM 0% | [1]; at 3.7 µM 7% | [1]; at 11.0 µM 27% | [1]; at 33.0 µM 63% | [2]; at 1.2 µM -4% | [2]; at 3.7 µM -1% | [2]; at 11.0 µM 8% | [2]; at 33.0 µM 35% | [2]; at 100.0 µM 64% | [3]; at 1.2 µM -3% | [3]; at 3.7 µM 9% | [3]; at 11.0 µM 18% | [3]; at 33.0 µM 30% | [3]; at 100.0 µM 36% | [4]; at 1.2 µM -4% | [4]; at 3.7 µM -2% | [4]; at 11.0 µM 6% | [4]; at 33.0 µM 37% | [5]; at 1.2 µM 1% | [5]; at 3.7 µM 32% | [5]; [16] 20% | [5]; at 11.0 µM 51% | [6]; at 1.2 µM -3% | [6]; at 3.7 µM 3% | [6]; [16] 27% | [6]; at 11.0 µM 26% | [6]; at 33.0 µM 48% | [7]; at 1.2 µM -5% | [7]; at 3.7 µM -4% | [7]; at 11.0 µM 12% | [7]; at 33.0 µM 42% | [8]; [16] 33% | [9]; at 1.2 µM -7% | [9]; at 3.7 µM -6% | [9]; at 11.0 µM -7% | [9]; at 33.0 µM 1% | [9]; at 100.0 µM 30% | [10]; [16] 9% | [10]; [17] 53% | [10]; at 50.0 µM 64.8% | [11]; at 1.2 µM 2% | [11]; at 3.7 µM 6% | [11]; [16] 55% | [11]; at 11.0 µM 40% | [12]; at 1.2 µM -4% | [12]; at 3.7 µM 6% | [12]; at 11.0 µM 4% | [12]; at 33.0 µM 39% | [13]; at 1.2 µM -1% | [13]; at 3.7 µM 2% | [13]; at 11.0 µM 14% | [13]; at 33.0 µM 63% | [14]; at 1.2 µM -3% | [14]; at 3.7 µM 4% | [14]; at 11.0 µM 45% | [15]; [16] 43%
active: [1]; at 100.0 µM 94% | [4]; at 100.0 µM 92% | [5]; at 33.0 µM 84% | [5]; [17] 95% | [5]; at 50.0 µM 98% | [5]; at 100.0 µM 95% | [6]; [17] 95% | [6]; at 50.0 µM 98.5% | [6]; at 100.0 µM 86% | [7]; at 100.0 µM 92% | [8]; [17] 97% | [8]; at 50.0 µM 97.7% | [11]; at 33.0 µM 82% | [11]; [17] 96% | [11]; at 50.0 µM 96.8% | [11]; at 100.0 µM 94% | [12]; at 100.0 µM 90% | [13]; at 100.0 µM 95% | [14]; at 33.0 µM 90% | [14]; at 100.0 µM 97% | [15]; [17] 96% | [15]; at 50.0 µM 96.6%
